Laboratory results reported in PubChem BioAssay AID651899 (Broad Institute, 2012).
Potency and affinity values are given separately. Active and inactive are the calls of the source. Where a call stands in place of a potency, no number is given. The rule behind the calls is not given here.

assay: cytotoxicity in HEK293 cells, dose response, cytotoxicity control, cell-based, plate reader, cherry-pick (AID 651899); conditions: series mostly up to 26 µM;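 note: cells exposed to compound for 48 hours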

Row | Compound | outcome
1 | C/C=C/c1ccc2c(c1)O[C@@H](CN(C)C(=O)Nc1ccccc1)[C@H](C)CN([C@H](C)CO)S2(=O)=O | inactive
2 | C[C@@H]1CN([C@H](C)CO)C(=O)Cc2cc(NC(=O)Cn3cnnn3)ccc2O[C@H]1CN(C)Cc1ccc2c(c1)OCO2 | inactive
3 | CNC(=O)C[C@H]1CC[C@@H]2[C@H](COC[C@@H](O)CN2C(=O)Nc2ccc3c(c2)OCO3)O1 | inactive
4 | COc1cc2cnc(-c3cccnc3)cc2cc1OC | inactive
5 | O=C(Nc1ccc2c(c1)[C@H]1C[C@@H](CC(=O)N3CCc4ccccc4C3)O[C@H](CO)[C@H]1O2)c1cccnc1 | inactive
6 | COc1ccc(-c2cc(NC=O)c3ncc(-c4cccc(C(=O)N(C)C)c4)n3c2)cn1 | inactive
7 | NC(=O)c1ccc(Oc2cccc3cccnc23)c([N+](=O)[O-])c1 | inactive
8 | CN1CCCC1CCOC(C)(c1ccccc1)c1ccc(Cl)cc1 (stereo unspecified) | inactive
9 | COC(=O)C[C@H]1CC[C@@H]2[C@H](COC[C@@H](O)CN2C(=O)Nc2cccc(F)c2)O1 | inactive
10 | O=C(c1cccc(F)c1)N1CC[C@@H]2[C@H](CO)Nc3ccc(-c4cccc(F)c4)cc3[C@@H]21 | inactive
11 | COC(=O)c1c(C(=O)OC)c(-c2cccc(F)c2)n2c1CS(=O)C2 (stereo unspecified) | inactive
12 | CC(Oc1cc2oc(=O)c3c(c2cc1Cl)CCC3)C(=O)NCc1cccnc1 (stereo unspecified) | inactive
13 | C/C=C/c1ccc2c(c1)O[C@@H](CN(C)C(=O)Cc1cccnc1)[C@H](C)CN([C@H](C)CO)S2(=O)=O | inactive
14 | CN1c2ccc(-c3cccc(C#N)c3)cc2[C@H]2[C@H](CCN2C(=O)CC2CC2)[C@H]1CO | inactive
15 | Cc1nn(CCC(=O)O)c2nc(-c3cccnc3)cc(C(F)(F)F)c12 | inactive
16 | Cc1cccc(-c2ccc3c(c2)C2CC3CCN2)c1 (stereo unspecified) | inactive
17 | CC(=O)c1c(C)[nH]c(C(=O)Nc2cccnc2)c1C | inactive
18 | CC(=O)c1ccc(N2CCN(C(=O)c3ccc(Br)cc3)CC2)c(F)c1 | inactive

Row | Compound | outcome
19 | O=C(Nc1cccnc1)C1CCN(S(=O)(=O)c2ccc(Cl)cc2)CC1 | inactive
20 | O=C(Nc1ccc(F)c(Cl)c1)C1CCCN(c2cnccn2)C1 (stereo unspecified) | inactive
21 | Cc1ccc(NCc2nnc(SCC(=O)N3CCc4ccccc43)n2C)cc1 | inactive
22 | O=C(N[C@H]1CC[C@@H](CCn2cc(-c3cccnc3)nn2)O[C@H]1CO)c1ccccc1F | inactive
23 | CCNC(=O)[C@@H]1[C@@H](CO)[C@@H]2Cn3c(ccc(-c4cccnc4)c3=O)[C@@H]2N1Cc1ccc2c(c1)OCO2 | inactive
24 | COC(=O)C[C@@H]1C[C@@H]2c3cc(NC(=O)c4cccnc4)ccc3O[C@@H]2[C@@H](CO)O1 | inactive
25 | CCOc1ccc(C(=O)Nc2cc3c(cc2N2CCCC2)n(CC)c(=O)n3CC)cc1OCC | inactive
26 | O=C1CCCc2c1cc(C(=O)NCCCN1CCOCC1)c(=O)n2-c1ccc(Cl)cc1 | inactive
27 | O=C(O)CCS(=O)(=O)c1nc(-c2cccs2)cc(C(F)(F)F)n1 | inactive
28 | COCCNC(=O)C[C@@H]1CC[C@@H]2[C@@H](COc3ccc(NC(=O)Nc4cccc(F)c4)cc3C(=O)N2C)O1 | inactive
29 | COC(=O)C1=C(C)Nc2sc(C(N)=O)c(N)c2C1c1ccncc1 (stereo unspecified) | inactive
30 | CC(=O)N1CC[C@@H]2[C@@H](CO)N(C)c3ccc(-c4ccccc4)cc3[C@@H]21 | inactive
31 | O=C(Nc1ccc(F)c(F)c1)C1CCN(S(=O)(=O)c2cccs2)CC1 | inactive
32 | CC(=O)c1ccc(N2CCN(S(=O)(=O)c3c(C(=O)N4CCCC4)c(C)n(C)c3C)CC2)cc1 | inactive
33 | Cn1nnc2cc(C(=O)Nc3cccnc3)ccc21 | inactive
34 | COCCNC(=O)C[C@H]1CC[C@@H]2[C@H](COc3ccc(NC(=O)Nc4cccc(F)c4)cc3C(=O)N2C)O1 | inactive
35 | CCCN1CCN(C(=O)C2CCN(c3nnc(C)c4c(C)n(-c5ccc(C)cc5)nc34)CC2)CC1 | inactive
36 | COCCN1C(=O)c2ccc(C(=O)Nc3cccnc3)cc2C1=O | inactive
